Test results: PubChem BioAssay (NCATS)
“And” between values parts separate entries of the source, which are not always exact repeats. Identical values can stand only once. Inconclusive results are not listed. The source made the active and inactive calls. Unless noted, calls come from the whole dose curve; as a rule, active = well fitted curve in the direction sought with a large enough effect; inconclusive = small, poorly fitted or top-dose-only effect, or another doubt; inactive = no such curve, though single readings can be large; an effect the other way counts as inactive or inconclusive.

Assays:
[1] = molecular target: Guanine nucleotide-binding protein G(i) subunit alpha-1 (Homo sapiens) (UniProt P63096); assay: qHTS Assay for Inhibitors of RGS12 GoLoco Motif Activity (Green Fluorophore) (AID 879);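 note: negative values mean loss of peptide binding seen as reduced polarization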
Summary of the method: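 A drop in FITC polarization marked displacement of the FITC-tagged RGS12 GoLoco peptide (10 nM) from Gαi1 (50 nM). Compounds were incubated 10 min at room temperature in Tris pH 7.5 buffer containing 150 mM NaCl, 0.1 mM GDP and 0.05% NP40; unlabeled peptide titration served as control.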

[2] = molecular target: Cytochrome P450 2C9 (Homo sapiens) (UniProt P11712); assay: qHTS Assay for Inhibitors and Substrates of Cytochrome P450 2C9 (AID 883); note: nearly all actives have a fitted effect of over 60% in size; note: potency is the fitted concentration of half-maximal effect
Summary of the method: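 Human CYP2C9 (10nM) hydroxylated Luciferin-H (100uM, at its KM) to luciferin in 25mM KPO4. Compound was preincubated 10 min at 37C, then NADPH regeneration started a 60 min reaction at 37C. Luminescence was read after detection reagent, normalized to 57uM sulphaphenazole.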

[3] = molecular target: Cytochrome P450 3A4 (Homo sapiens) (UniProt P08684); assay: qHTS Assay for Inhibitors and Substrates of Cytochrome P450 3A4 (AID 884); note: nearly all actives have a fitted effect of over 50% in size; note: potency is the fitted concentration of half-maximal effect
Summary of the method: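 Luminescent readout of luciferin produced by CYP3A4 (20 nM) dealkylation of Luciferin-PPXE, 25 uM (its KM). NADPH-driven reaction ran 60 min at RT after 10 min compound preincubation; data scaled to 57 uM ketoconazole as 100% inhibition.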

[4] = molecular target: Cytochrome P450 2D6 (Homo sapiens) (UniProt P10635); assay: qHTS Assay for Inhibitors and Substrates of Cytochrome P450 2D6 (AID 891); note: nearly all actives have a fitted effect of over 60% in size; note: potency is the fitted concentration of half-maximal effect
Summary of the method: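 Luminescent read-out of luciferin formed by 5 nM human CYP2D6 demethylating 30 uM Luciferin-ME EGE (Km level) over 60 min at room temperature after NADPH regeneration addition. Data normalized to full inhibition by 1.43 uM quinidine.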

[5] = Confirmation and Secondary Assay for Modulators of Hemoglobin Beta Chain Splicing at IVS2 654 locus (AID 910);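 note: per-well total GFP intensity by laser scanning cytometry after 2-day treatment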
Summary of the method: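 HeLa cells stably carrying EGFP interrupted by mutant beta-globin IVS2-654 intron (CMV-driven) were treated with compound for 2 days at 37C; corrected splicing was scored as total peak GFP intensity per well (488 nm excitation, 500-520 nm emission).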

[6] = qHTS Assay for Identification of Small Molecule Agonists for Thrombopoietin (TPO) Signaling Pathway (AID 917); note: potency is the fitted concentration of half-maximal effect
Summary of the method: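 First, Ba/F3 cells with human TPO receptor were held overnight without IL-3. Next, compounds and TPO (26 pM final) were added. After 24 hrs at 37 C, luciferase detection reagent was added and luminescence measured following 10 min at room temperature.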

[7] = Confirmation and Secondary Assay for Modulators of Hemoglobin Beta Chain Splicing at IVS2 705 locus (AID 930);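 note: HeLa cells stably expressing the EGFP-705 splicing reporter; GFP fluorescence per well restored by corrected splicing of the IVS2-705 intron in EGFP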
Summary of the method: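 Assay measures total GFP intensity per well in HeLa EGFP-705 cells after 2 days with compound; mis-splicing normally truncates EGFP, so fluorescence indicates corrected splicing.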

[8] = Cellular Toxicity (caspase-3) Hek293 (AID 664); conditions: HEK293 caspase-3 activation; caspase-3 activation: at 92.2 µM (top of the series), DMSO = 0%, 100 µM tamoxifen = 100%;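 note: cells exposed to compound for 16 h at 37 °C before readout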
Summary of the method: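 Apoptosis readout: Caspase-Glo 3/7 signal in human HEK293 cells following 16-hour compound incubation. Responses scaled between DMSO baseline and 100 uM tamoxifen.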

[9] = Cellular Toxicity (caspase-3) N2a (AID 665); conditions: Potency: caspase-3 activation;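 note: compound exposure lasted 16 h at 37 °C before readout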
Summary of the method: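 Concentration-response qHTS: compound-induced caspase-3/7 luminescence in N2a cells (16 h, 37 °C), relative to DMSO and 10 uM staurosporine controls; AC50 obtained using the standard Hill equation.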

[10] = Cellular Toxicity (caspase-3) NIH 3T3 (AID 666);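 note: caspase signal read after 16 h compound exposure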
Summary of the method: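 Activity: caspase-3/7 induction, NIH 3T3 cells, 16 hr treatment at 37°C, luminescent Caspase-Glo detection; AC50 via Hill equation.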

[11] = Cellular Toxicity (caspase-3) Renal Proximal Tubule (AID 667); conditions: Potency: caspase-3 activation;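 note: cells exposed to compound for 16 hours at 37 °C before detection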
Summary of the method: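 Primary rat proximal tubule cells, 1000/well, 5 h plating at 37 °C, then compound 16 h at 37 °C. Caspase-Glo 3/7 reagent, 1 h RT, luminescence. Normalized to DMSO (basal) and 10 uM staurosporine (100%); Hill-fit AC50.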

[12] = molecular target: Cytochrome P450 3A4 (Homo sapiens) (UniProt P08684); assay: qHTS Assay for Activators of Cytochrome P450 3A4 (AID 885); note: nearly all actives have a fitted effect of over 65% in size
Summary of the method: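 Human CYP3A4 dealkylates Luciferin-PPXE to luciferin, which luciferase detection converts to light. Substrate was at its KM (25uM), buffer 200mM KPO4, reaction 60 min at RT.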

[13] = Cell Viability - LYMP2-001 (AID 921); note: nearly all actives have a fitted effect of over 70% in size
Summary of the method: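 Human lymphoblastoid cells (Coriell), 2500 per well, were preincubated 5 hr at 37 C, then exposed to compounds in complete medium for 24 hr at 37 C. Cellular ATP was read by CellTiter-Glo luminescence; AC50 from Hill fits of concentration-response data.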

[14] = molecular target: Cytochrome P450 2C19 (Homo sapiens) (UniProt P33261); assay: qHTS Assay for Inhibitors and Substrates of Cytochrome P450 2C19 (AID 899); note: potency is the fitted concentration of half-maximal effect; nearly all actives have a fitted effect of over 60% in size
Summary of the method: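 Human CYP2C19 (5nM) with Luciferin-H EGE at 10uM (its KM) in 50mM KPO4 was preincubated with compound for 10 min at 37C. NADPH regeneration started a 60 min 37C reaction. Luciferin was read by luminescence, normalized to 57uM ketoconazole.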

[15] = molecular target: Muscarinic acetylcholine receptor M1 (Rattus norvegicus) (UniProt P08482); assay: qHTS Assay for Antagonists of Acetylcholine Muscarinic M1 Receptor: Kinetic Measurement of Intracellular Calcium Response (AID 943);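 note: Fluo-4 calcium signal as peak divided by basal fluorescence over 4 min; nearly all actives have a fitted effect of over 75% in size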
Summary of the method: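 Quantitative HTS in CHO-M1 (rat receptor) cells: 10 min compound exposure ahead of 100 nM carbachol, Fluo-4 fluorescence followed 4 min, value expressed as peak-to-basal ratio.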

[16] = molecular target: Pyruvate kinase (Leishmania mexicana) (UniProt Q27686); assay: qHTS Validation Assay for Inhibitors of Leishmania Mexicana Pyruvate Kinase (AID 945); note: potency is the fitted concentration of half-maximal effect
Summary of the method: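 Pyruvate kinase activity of E451W LmPYK (0.2 nM) was followed as ATP output after 1 h at room temperature with 0.5 mM PEP and 0.1 mM ADP, detected by PKLight luminescence.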

[17] = qHTS Assay for Identification of Small Molecule Antagonists for NFkB Signaling Pathway (AID 895; active = well fitted inhibition curve with a large enough effect in the signal ratio, with a control signal flat, not every such curve was filed as active; the % refers to the signal ratio)
Summary of the method: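 NFkB-bla ME-180 cervical carcinoma cells with beta-lactamase reporter under NFkB response element; compounds added, then TNF alpha at 10 pM final (EC50), 5 h at 37 C. LiveBLAzer substrate 2 h, room temperature; emission 460/530 nm at 405 nm excitation.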

Measured: Potency

Cytochrome P450 2C9 (Homo sapiens), sequence (P11712 whole entry, looked up): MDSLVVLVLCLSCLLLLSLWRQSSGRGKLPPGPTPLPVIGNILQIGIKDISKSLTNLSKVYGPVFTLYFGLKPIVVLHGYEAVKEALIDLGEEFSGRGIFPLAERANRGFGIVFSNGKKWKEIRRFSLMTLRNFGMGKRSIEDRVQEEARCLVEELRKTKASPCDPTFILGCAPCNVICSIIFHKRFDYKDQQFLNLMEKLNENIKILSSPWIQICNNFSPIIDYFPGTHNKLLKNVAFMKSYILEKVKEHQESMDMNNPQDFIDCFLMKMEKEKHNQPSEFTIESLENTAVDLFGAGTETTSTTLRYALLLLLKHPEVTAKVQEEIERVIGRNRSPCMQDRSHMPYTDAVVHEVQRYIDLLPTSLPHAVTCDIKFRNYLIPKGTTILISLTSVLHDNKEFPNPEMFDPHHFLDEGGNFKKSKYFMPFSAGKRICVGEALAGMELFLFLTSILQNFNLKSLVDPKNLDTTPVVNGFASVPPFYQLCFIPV
Cytochrome P450 3A4 (Homo sapiens), sequence (P08684 whole entry, looked up): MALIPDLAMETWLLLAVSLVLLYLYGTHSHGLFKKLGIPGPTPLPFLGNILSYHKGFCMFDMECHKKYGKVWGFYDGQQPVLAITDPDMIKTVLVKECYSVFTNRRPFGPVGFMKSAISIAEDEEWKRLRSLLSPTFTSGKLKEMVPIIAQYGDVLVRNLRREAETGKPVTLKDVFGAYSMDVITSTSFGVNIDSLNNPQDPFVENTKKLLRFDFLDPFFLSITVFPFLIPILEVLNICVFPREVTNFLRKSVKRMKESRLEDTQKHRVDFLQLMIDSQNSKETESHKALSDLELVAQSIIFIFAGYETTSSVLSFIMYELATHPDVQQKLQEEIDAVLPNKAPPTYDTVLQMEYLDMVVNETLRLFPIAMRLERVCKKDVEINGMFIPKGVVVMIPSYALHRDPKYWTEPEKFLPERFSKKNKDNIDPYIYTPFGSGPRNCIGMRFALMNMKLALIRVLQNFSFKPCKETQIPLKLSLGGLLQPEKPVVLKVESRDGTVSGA
Pyruvate kinase (Leishmania mexicana), sequence (Q27686 2-499 E452W): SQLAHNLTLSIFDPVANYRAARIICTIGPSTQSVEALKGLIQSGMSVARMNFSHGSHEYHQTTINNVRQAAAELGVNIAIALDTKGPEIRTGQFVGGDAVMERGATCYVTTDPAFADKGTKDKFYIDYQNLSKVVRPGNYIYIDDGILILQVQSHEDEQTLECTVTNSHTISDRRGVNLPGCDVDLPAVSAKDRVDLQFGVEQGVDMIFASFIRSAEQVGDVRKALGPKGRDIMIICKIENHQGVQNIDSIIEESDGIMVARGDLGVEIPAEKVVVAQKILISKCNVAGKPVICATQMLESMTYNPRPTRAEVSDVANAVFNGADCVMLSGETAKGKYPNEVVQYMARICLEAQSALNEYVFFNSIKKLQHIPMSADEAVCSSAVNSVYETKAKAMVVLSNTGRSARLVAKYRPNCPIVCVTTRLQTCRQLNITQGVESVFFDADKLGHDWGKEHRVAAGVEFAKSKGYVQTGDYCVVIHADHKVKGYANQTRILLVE
Cytochrome P450 2D6 (Homo sapiens), sequence (P10635 whole entry, looked up): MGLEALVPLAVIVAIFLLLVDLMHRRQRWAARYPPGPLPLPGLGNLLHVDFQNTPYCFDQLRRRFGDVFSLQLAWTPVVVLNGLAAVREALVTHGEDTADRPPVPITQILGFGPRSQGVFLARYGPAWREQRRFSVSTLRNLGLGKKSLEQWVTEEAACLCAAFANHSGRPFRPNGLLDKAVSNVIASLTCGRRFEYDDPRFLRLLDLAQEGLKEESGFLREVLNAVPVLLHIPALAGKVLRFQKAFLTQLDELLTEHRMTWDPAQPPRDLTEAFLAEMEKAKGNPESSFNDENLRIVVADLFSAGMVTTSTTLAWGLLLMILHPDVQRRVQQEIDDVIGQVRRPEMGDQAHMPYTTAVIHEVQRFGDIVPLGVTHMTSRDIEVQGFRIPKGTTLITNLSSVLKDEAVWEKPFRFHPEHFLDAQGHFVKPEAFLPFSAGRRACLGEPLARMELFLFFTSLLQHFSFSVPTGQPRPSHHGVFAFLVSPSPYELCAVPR
Muscarinic acetylcholine receptor M1 (Rattus norvegicus), sequence (P08482 whole entry, looked up): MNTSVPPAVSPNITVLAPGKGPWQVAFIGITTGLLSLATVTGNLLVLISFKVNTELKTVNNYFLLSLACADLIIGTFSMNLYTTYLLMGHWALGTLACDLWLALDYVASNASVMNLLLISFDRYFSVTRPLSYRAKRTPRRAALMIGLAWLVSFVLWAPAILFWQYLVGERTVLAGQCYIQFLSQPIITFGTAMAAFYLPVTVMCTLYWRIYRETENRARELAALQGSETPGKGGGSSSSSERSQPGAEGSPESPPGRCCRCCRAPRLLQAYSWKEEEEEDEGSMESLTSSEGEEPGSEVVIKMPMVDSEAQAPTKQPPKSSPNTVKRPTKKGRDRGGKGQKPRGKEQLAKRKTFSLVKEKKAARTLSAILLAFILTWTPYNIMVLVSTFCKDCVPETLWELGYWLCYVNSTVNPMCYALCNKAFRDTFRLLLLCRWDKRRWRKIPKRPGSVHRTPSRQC
Guanine nucleotide-binding protein G(i) subunit alpha-1 (Homo sapiens), sequence (P63096 whole entry, looked up): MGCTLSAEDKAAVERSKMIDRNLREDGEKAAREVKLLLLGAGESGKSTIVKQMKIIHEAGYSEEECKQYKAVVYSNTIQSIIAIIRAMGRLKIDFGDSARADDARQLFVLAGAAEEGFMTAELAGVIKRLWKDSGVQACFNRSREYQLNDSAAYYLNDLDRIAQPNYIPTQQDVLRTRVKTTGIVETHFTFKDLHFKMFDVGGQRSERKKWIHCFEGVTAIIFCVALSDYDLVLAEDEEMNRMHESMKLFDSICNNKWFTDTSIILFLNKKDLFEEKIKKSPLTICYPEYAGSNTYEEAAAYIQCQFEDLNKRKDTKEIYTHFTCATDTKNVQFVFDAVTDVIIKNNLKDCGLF
Cytochrome P450 2C19 (Homo sapiens), sequence (P33261 whole entry, looked up): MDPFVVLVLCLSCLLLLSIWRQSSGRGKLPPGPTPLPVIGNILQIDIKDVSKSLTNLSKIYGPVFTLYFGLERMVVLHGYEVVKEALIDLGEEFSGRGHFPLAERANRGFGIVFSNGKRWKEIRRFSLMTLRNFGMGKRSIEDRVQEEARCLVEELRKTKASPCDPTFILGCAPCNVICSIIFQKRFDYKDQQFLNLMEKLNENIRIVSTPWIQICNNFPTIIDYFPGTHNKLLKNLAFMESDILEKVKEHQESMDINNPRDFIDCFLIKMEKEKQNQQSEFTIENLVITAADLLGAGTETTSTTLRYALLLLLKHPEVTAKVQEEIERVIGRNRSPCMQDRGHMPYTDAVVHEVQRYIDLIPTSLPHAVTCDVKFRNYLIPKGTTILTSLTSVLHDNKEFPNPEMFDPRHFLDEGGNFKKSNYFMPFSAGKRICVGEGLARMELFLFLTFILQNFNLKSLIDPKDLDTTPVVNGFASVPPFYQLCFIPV

CC(C)OC(=O)C(C)(C)Oc1ccc(C(=O)c2ccc(Cl)cc2)cc1
active: [2] 5.01 µM
inactive: [1] | [3] | [4] | [5] | [6] | [7]

O=C(O)c1cc(O)c2c(c1)C(=O)c1cccc(O)c1C2=O
inactive: [8] | [9] | [10] | [11] | [3] | [12] | [13]

O=c1c(O)c(-c2ccc(O)cc2)oc2cc(O)cc(O)c12
active: [2] 15.8 µM | [4] 15.8 µM
inactive: [8] | [9] | [10] | [11] | [12] | [13]

O=c1cc(-c2ccc(O)cc2)oc2cc(O)cc(O)c12
active: [14] 7.94 µM | [16] 12.6 µM
not listed: [1] | [3] | [4] | [6] | [7] | [17]
inactive: all other assays above

COc1ccccc1N1CCN(CCCNc2cc(=O)n(C)c(=O)n2C)CC1
inactive: [1] | [3] | [5] | [6] | [7] | [16]
active: [14] 7.94 µM

C[N+](C)(C)CCCCCC[N+](C)(C)C
inactive: [1] | [2] | [3] | [5] | [6] | [7] | [15] | [16]

O=c1[nH]cnc2c1ncn2[C@H]1CC[C@@H](CO)O1
inactive: [8] | [9] | [10] | [11] | [3] | [13]

COc1cccc(-c2cc(=O)c3ccccc3o2)c1N
inactive: [1] | [12] | [17]
active: [3] 7.94 µM | [14] 6.31 µM | [6] 0.398 µM | [16] 12.6 µM

Nc1ncnc2c1ncn2[C@@H]1O[C@H](CO)C[C@@H]1O
inactive: [3]

O=c1cc(-c2ccccc2)oc2cc(O)c(O)c(O)c12
active: [2] 5.01 µM | [4] 31.6 µM | [14] 5.01 µM
inactive: [12] | [5]

Clc1ccc(Cn2c(CN3CCCC3)nc3ccccc32)cc1
inactive: [1] | [12] | [6] | [16]
active: [4] 1.26 µM and 794 nM | [14] 0.199 µM

COCCCCC(=NOCCN)c1ccc(C(F)(F)F)cc1
active: [4] 3.98 µM | [14] 0.0631 µM
inactive: [12] | [6] | [15] | [16]
